Experimental data published in PubChem BioAssay (NCI).
The panel holds about 83,000 compounds, 20% with a hit somewhere; the sample as a whole holds those more often.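 Percent growth is the endpoint: 0 to 100 indicates growth inhibition (40 means 60% inhibition), 0 means no net growth, and negative values indicate cell death.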 Active and inactive are the calls of the source. The calls were made as follows: active = growth percent below 10; inactive = the rest.

Legend:
Assay in all cases: NCI-60 one-dose screen, 48 h (100 = growth as untreated, 0 = no growth, -100 = all killed)
Details in all cases: 10 µM unless noted
HCT-15 colon = test system: HCT-15 colon
HT29 colon = test system: HT29 colon
SNB-75 CNS = test system: SNB-75 CNS
SNB-19 CNS = test system: SNB-19 CNS
U251 CNS = test system: U251 CNS
PC-3 prostate = test system: PC-3 prostate
SK-MEL-5 melanoma = test system: SK-MEL-5 melanoma
UACC-62 melanoma = test system: UACC-62 melanoma
LOX IMVI melanoma = test system: LOX IMVI melanoma
SK-MEL-28 melanoma = test system: SK-MEL-28 melanoma

Measured: growth

c1ccc2c(c1)CCCc1nnc3nc4ccccc4n3c1-2
inactive: HCT-15 colon 40.2% | HT29 colon 31.4% | SNB-75 CNS 45.4% | SNB-19 CNS 56.5% | U251 CNS 38.5% | PC-3 prostate 37.1% | SK-MEL-5 melanoma 56.5% | UACC-62 melanoma 57.7% | LOX IMVI melanoma 33.7% | SK-MEL-28 melanoma 83.7%

Cc1ccc(C(=O)c2ccc(CC(=O)NN3C(=O)c4ccccc4C3=O)n2C)cc1
inactive: HCT-15 colon 103% | HT29 colon 106% | SNB-75 CNS 62.9% | SNB-19 CNS 96.4% | U251 CNS 95.8% | PC-3 prostate 98.9% | SK-MEL-5 melanoma 99.8% | UACC-62 melanoma 94.2% | LOX IMVI melanoma 94.1% | SK-MEL-28 melanoma 103%

CCc1ccc(CCC(=O)Nc2ncc(Cc3ccccc3)s2)o1
inactive: HCT-15 colon 20.2% | SNB-19 CNS 52.9% | U251 CNS 27.2% | PC-3 prostate 26.7% | SK-MEL-5 melanoma 42.8% | UACC-62 melanoma 23% | LOX IMVI melanoma 42.4% | SK-MEL-28 melanoma 56.4%
active: HT29 colon 9.07% | SNB-75 CNS 3.46%

C=Cc1cnc(Nc2ccc(OC)cc2)nc1NCCCNC(=O)C1CCC1
active: HT29 colon 8.04% | SNB-75 CNS -5.11%
inactive: HCT-15 colon 35.7% | SNB-19 CNS 57.5% | U251 CNS 29% | PC-3 prostate 64.2% | SK-MEL-5 melanoma 37.5% | UACC-62 melanoma 82.3% | LOX IMVI melanoma 20.4% | SK-MEL-28 melanoma 80.3%

O=C(NNc1cnccn1)c1nc2cc(F)ccc2n2cccc12
inactive: HCT-15 colon 25.7% | HT29 colon 27.9% | SNB-75 CNS 41.1% | SNB-19 CNS 26.2% | U251 CNS 14% | PC-3 prostate 29.4% | SK-MEL-28 melanoma 21%
active: SK-MEL-5 melanoma -48.2% | UACC-62 melanoma -21.1% | LOX IMVI melanoma -53.5%

NC(=O)c1c(NC(=O)c2cccc(C(F)(F)F)c2)sc2c1CCC(=O)C2
active: HCT-15 colon -21.2% | HT29 colon 3.32% | SNB-75 CNS -75.9% | U251 CNS 7.56% | PC-3 prostate -29.8% | SK-MEL-5 melanoma -56.3% | UACC-62 melanoma -45.4% | LOX IMVI melanoma 5.08%
inactive: SNB-19 CNS 11.6% | SK-MEL-28 melanoma 20.7%

C=CCOC(=O)C1=C(C)N(CC)C(=O)NC1c1c(Cl)n(C)c2ccccc12 (stereo not given)
inactive: HCT-15 colon 82.5% | HT29 colon 89.8% | SNB-75 CNS 92.3% | SNB-19 CNS 99.9% | U251 CNS 97.9% | PC-3 prostate 87.7% | SK-MEL-5 melanoma 100% | UACC-62 melanoma 82.6% | LOX IMVI melanoma 88.6% | SK-MEL-28 melanoma 104%

O=C(Cn1nnc2ccccc21)N/N=C/c1c[nH]c2ccccc12
inactive: HCT-15 colon 33.3% | HT29 colon 13.1% | SNB-75 CNS 33.5% | SNB-19 CNS 41.3% | U251 CNS 39.5% | PC-3 prostate 61.7% | SK-MEL-5 melanoma 28.4% | UACC-62 melanoma 23% | LOX IMVI melanoma 46.1% | SK-MEL-28 melanoma 72.5%

CC1=CCC(OC(=O)C(C)(C)CC(O)(C(C)O)C(O)C2(C)C=CC(Cc3ccc(C(C)C)cc3)(C(C)C)CC2)(C(C)C)CC1 (stereo not given)
inactive: HCT-15 colon 101% | HT29 colon 103% | SNB-75 CNS 72.5% | SNB-19 CNS 98.2% | U251 CNS 96.7% | PC-3 prostate 96.8% | SK-MEL-5 melanoma 99.6% | UACC-62 melanoma 86.3% | SK-MEL-28 melanoma 100%
active: LOX IMVI melanoma -50.6%

CN(C)CCCC1(c2ccc(F)cc2)OCc2cc(-c3ccc4cc[nH]c4c3)ccc21 (stereo not given)
inactive: HCT-15 colon 25.8% | SNB-75 CNS 33.8% | SNB-19 CNS 69.2% | U251 CNS 17.5% | PC-3 prostate 43.5% | SK-MEL-5 melanoma 56.6% | UACC-62 melanoma 56.9% | SK-MEL-28 melanoma 64.1%
active: HT29 colon 4.73% | LOX IMVI melanoma -83.4%

C#CC#CC#CC#CC#CC#CC#CC#CC[C@@H]1OC[C@@H](COC(=O)O[C@@H](C(=O)O[C@H]2C[C@@]3(O)[C@@H](OC(=O)c4ccccc4)[C@@H]4[C@]5(OC(C)=O)CO[C@@H]5C[C@H](O)[C@@]4(C)C(=O)[C@H](OC(C)=O)C(=C2C)C3(C)C)[C@@H](NC(=O)c2ccccc2)c2ccccc2)O1
inactive: HCT-15 colon 11% | HT29 colon 101% | SNB-75 CNS 90.1% | SNB-19 CNS 14.9% | U251 CNS 96.3% | PC-3 prostate 11.1% | SK-MEL-5 melanoma 22.1% | UACC-62 melanoma 25.2% | LOX IMVI melanoma 22.2% | SK-MEL-28 melanoma 55.4%

CC/C=C\CCC/C=C1/C(=O)C=C[C@@H]1C/C=C\CCCC(=O)OC
inactive: SNB-75 CNS 82.7% | SNB-19 CNS 50.2% | U251 CNS 19.7% | PC-3 prostate 32.8% | SK-MEL-28 melanoma 61.3%
active: HCT-15 colon 4.07% | HT29 colon -1.77% | SK-MEL-5 melanoma -32% | UACC-62 melanoma -14.2% | LOX IMVI melanoma -70.8%

Oc1c(CN2CCCC2)cc(CSCc2ccccc2)c2cccnc12
inactive: HT29 colon 91% | SNB-75 CNS 24.6% | SNB-19 CNS 23.9% | PC-3 prostate 20.8% | SK-MEL-28 melanoma 23.8%
active: HCT-15 colon -39.3% | U251 CNS -1.52% | SK-MEL-5 melanoma -26.3% | UACC-62 melanoma -19.5% | LOX IMVI melanoma 2.24%

CCOC(=O)C(Cc1ccc(OC)cc1)C(=O)OCC
inactive: HCT-15 colon 36.7% | HT29 colon 21.3% | SNB-75 CNS 30.1% | SNB-19 CNS 41.7% | U251 CNS 37.2% | PC-3 prostate 47.2% | SK-MEL-5 melanoma 53.1% | UACC-62 melanoma 33.4% | LOX IMVI melanoma 17% | SK-MEL-28 melanoma 51.5%

Cc1ccc2c(-n3nc(C#N)c(C#N)c3N)cc(=O)[nH]c2c1
inactive: HCT-15 colon 87.9% | HT29 colon 93.7% | SNB-75 CNS 110% | SNB-19 CNS 88.6% | U251 CNS 86.4% | PC-3 prostate 71.1% | SK-MEL-5 melanoma 93.5% | UACC-62 melanoma 80.2% | LOX IMVI melanoma 81% | SK-MEL-28 melanoma 94.1%

COc1ccc(C2=NN(C(C)=O)C(c3cn(-c4ccccc4)nc3-c3ccc(Cl)cc3)C2)cc1 (stereo not given)
active: HT29 colon -6.18% | SNB-75 CNS -4.48% | U251 CNS -7.11% | LOX IMVI melanoma 0.526%
inactive: HCT-15 colon 17.1% | SNB-19 CNS 34.2% | PC-3 prostate 34.3% | SK-MEL-5 melanoma 27.1% | UACC-62 melanoma 20% | SK-MEL-28 melanoma 56.3%
